# A selection: hits, their analogues and other compounds. The true share with any hit is near 15%.
# HCV inh: qHTS Assay for Inhibitors of Hepatitis C Virus (HCV). Huh7.5.1 HCVcc-Cre infection, luciferase reporter, 44 h. Potency, µM (series often up to 41.8 µM), without a hit: at the highest dose activity change, negative = inhibition, hits mostly inhibitors. 3.4% of 340,000 active. AID 651820, 2012; also: potency is read from the fitted curve at half-maximal effect; % is scaled to controls: 0 for no effect and ±100 for the full control effect
#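 Luciferase read-out (15 sec integration) after a 15 min room-temperature substrate step quantifies HCVcc-Cre infection. Cells, 1,000 per well, had compound added 4 h post-plating, then virus at ~0.5 moi, and were cultured 44 h.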
# Sm TGR block: qHTS Assay for the Inhibitors of Schistosoma Mansoni Peroxiredoxins; Schistosoma mansoni thioredoxin glutathione reductase (TGR), Q962Y6; purified TGR, DTNB reduction, TNB absorbance 405 nm; Potency, µM (top dose mostly 114 µM), for inactives: top-dose activity change, negative = inhibition, actives largely listed as inhibitors; 3% of 360,000 active; AID 485364, 2010; also: potency is read from the fitted curve at half-maximal effect; % is scaled to controls: 0 for no effect and ±100 for the full control effect; nearly all actives have a fitted effect of over 60% in size
#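 Kinetic colorimetric format: TGR-catalysed, NADPH-driven DTNB reduction monitored via TNB absorbance. Enzyme dispensed at 20 nM; compound exposure 15 min at room temperature before reaction start.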
# HCMV inh: qHTS Assay for inhibitors of the human cytomegalovirus (HCMV); activity change, negative = inhibition, % at 57.5 µM; 4.5% of 410,000 active; HFF cells, HCMV-luciferase reporter, 72 h; stronger effect = lower value; in the data active = activity change below about -60%; inconclusive = no clear call, values can overlap the other calls; inactive = above about -39%; also: % is scaled to controls: 0 for no effect and ±100 for the full control effect
#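 Two-dose cell screen: HFF monolayers treated with compounds and infected with luciferase-expressing HCMV at 1 PFU/cell, 72 h at 37C, then lysed for luciferase measurement.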
# SARS PLpro yeast-1: qHTS of Yeast-based Assay for SARS-CoV PLP; AID 485353, 2010; 0.19% of 330,000 active; S. cerevisiae expressing SARS-CoV PLpro, growth rescue; Potency, µM (top dose mostly 32.9 µM), for the others: at the top dose activity, positive = growth rescue, actives largely listed as activators; calls by dose curve; also: potency is read from the fitted curve at half-maximal effect; 0% is about no effect; nearly all actives have a fitted effect of over 55% in size
# Pf growth 48h: Primary qHTS for delayed death inhibitors of the malarial parasite plastid, 48 hour incubation; AID 504832, 2011; Potency, µM (highest dose often 28.7 µM), for the others: at the highest dose activity change, negative = inhibition, usual class: inhibitors; P. falciparum luciferase growth in erythrocytes, 48 h; 5.9% of 310,000 active; also: potency is read from the fitted curve at half-maximal effect; % is scaled to controls: 0 for no effect and ±100 for the full control effect
#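 Here the parasites carry a stable luciferase gene and grow inside erythrocytes in Albumax-based RPMI medium with compound for one erythrocytic cycle. Activity is scored as loss of luminescent signal.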
# Pf growth 96h: Primary qHTS for delayed death inhibitors of the malarial parasite plastid, 96 hour incubation; Potency, µM (series often up to 28.7 µM), without a hit: at the highest dose activity change, negative = inhibition, most hits filed as inhibitors; P. falciparum luciferase reporter growth, 96 h; 6.9% of 320,000 active; AID 504834, 2011; also: potency is read from the fitted curve at half-maximal effect; % is scaled to controls: 0 for no effect and ±100 for the full control effect
#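 Erythrocytes infected with luciferase-expressing P. falciparum were dispensed at 2% hematocrit and 0.05% parasitemia (final), then incubated with compounds 96 hours at 37 C in 5% CO2. Luminescence after detection reagent addition reported growth.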
# SARS PLpro yeast-2: qHTS of Yeast-based Assay for SARS-CoV PLP: Hit Validation. shares compounds with SARS PLpro yeast-1. yeast expressing SARS-CoV PLpro, growth phenotype rescue. calls only. 19% of 1,000 active; call rule not given here
# * = called active by the depositor; i = inactive; ? = inconclusive; . = no result shown; + = active, no number. Unless noted, calls follow the shape of the dose curve; as a rule, active = well fitted curve in the direction sought with a large enough effect; inconclusive = small, poorly fitted or top-dose-only effect, or another doubt; inactive = no such curve, though single readings can be large; an effect the other way counts as inactive or inconclusive.
SMILES,HCV inh,Sm TGR block,HCMV inh,SARS PLpro yeast-1,Pf growth 48h,Pf growth 96h,SARS PLpro yeast-2
CCOc1ccccc1C(=O)NCC(=O)NNC(=O)c1csc(N2CCOCC2)n1,.,.,-18.8,.,.,.,.
CCc1ccccc1NC(=O)Nc1cc(C(=O)NCc2ccc(OC)cc2)ccc1N1CCCC1,.,-2.8%,18.5,.,.,.,.
O=C(Oc1c(Cl)cc(Cl)c2cccnc12)c1cccs1,?,?,?,.,?,-31.7%,?
C=C(C)Cn1c(SCC(=O)N/N=C/c2c(O)ccc3ccccc23)nc2ccccc2c1=O,?,-10.3%,-28.8,10µM*,-0.5%,0.0%,+
Cc1ccc(-c2noc(COc3ccc(Br)c(C)c3)n2)cc1,.,2.5%,-12.1,.,.,.,.
CCOc1cc(N2CCOCC2)c(OCC)cc1NC(=O)CN1C(=O)NC2(CCCCC2C)C1=O (configuration not stated),-3.8%,-11.7%,-22.2,-0.3%,?,1.7%,.
O=C(N/N=C/c1sc2ccccc2c1O)c1ccccc1,4.47µM*,-19.7%,.,3.98µM*,4.65µM*,?,i
Cc1cccc(-n2c(O)c(/C=N/NC(=O)c3ccccc3Cl)c3ccccc3c2=O)n1,?,-12.3%,20.9,14.1µM*,-7.3%,-0.9%,i
CCC(=O)c1ccc(N2CCN(C(=O)c3cc([N+](=O)[O-])ccc3N3CCN(C)CC3)CC2)c(F)c1,?,7.6%,17.5,?,?,9.28µM*,+
OCC1(Cc2ccccc2)CCN(Cc2cccc(F)c2F)CC1,8.6%,12.6%,0.0,-0.5%,?,?,.
CCOc1ccc(NC(=O)C2CCCN(c3nnc(-n4c(C)ccc4C)s3)C2)cc1 (configuration not stated),.,-25.6%,-16.9,.,.,.,.
CC(Sc1nnc(NCc2ccccc2)s1)C(=O)Nc1ccc2c(c1)C(=O)c1ccccc1C2=O (configuration not stated),?,0.6%,24.5,?,39.7%,1.8%,+
O=C(CSCc1cccc(Br)c1)NC1CC1,8.5%,-9.7%,-22.4,?,-17.5%,26.4%,i
CC(C)C(=O)NC(c1cccs1)c1cc([N+](=O)[O-])c2cccnc2c1O (configuration not stated),?,-18.9%,.,?,?,2.0%,i
CCCCn1c(NCc2cc(Br)ccc2O)nc2ccccc21,.,0.2%,-9.7,.,.,.,.
COc1cccc(C(O)c2nc(-c3cccc(F)c3)cs2)c1 (configuration not stated),.,.,-20.2,.,.,.,.
CN(CCC1CCCCO1)C(=O)CCc1nnc(C2CCCCC2)o1 (configuration not stated),15.3%,13.8%,-13.4,1.1%,21.0%,?,.
COc1ccc(C(C)NC(=O)c2ccccc2Cl)cc1OC (configuration not stated),8.1%,?,-7.7,11.2µM*,9.9%,25.4%,+
Cc1ccc(C(NC(=O)C(C)C)c2cc([N+](=O)[O-])c3cccnc3c2O)cc1 (configuration not stated),12.6µM*,-14.4%,-12.8,?,2.7%,22.3%,?
CCN(CC)C(=O)C1=C(C)N(Cc2ccc(C(C)(C)C)cc2)C(=O)C(CC(=O)NC2CC2)C1 (configuration not stated),.,.,-7.8,.,.,.,.
COc1ccc2cc(C(=O)N/N=C/c3sc4ccccc4c3O)ccc2c1,?,2.8%,-98.1*,5.01µM*,?,40.4%,+
CCOC(=O)CSc1nc2c(sc(=S)n2Cc2ccco2)c(=O)n1-c1ccccc1,?,-0.2%,-11.4,?,?,?,i

# Screening data from PubChem BioAssay.
